The values below come from ChEMBL document CHEMBL1961873, “Compounds: GSK PKIS; Assays: Nanosyn kinase panel” (2012).

A word on the inhibition: it is the relative decrease from the control value, in per cent.

Sequence of Fibroblast growth factor receptor 1 (Homo sapiens) (P11362 22-822 limits assumed): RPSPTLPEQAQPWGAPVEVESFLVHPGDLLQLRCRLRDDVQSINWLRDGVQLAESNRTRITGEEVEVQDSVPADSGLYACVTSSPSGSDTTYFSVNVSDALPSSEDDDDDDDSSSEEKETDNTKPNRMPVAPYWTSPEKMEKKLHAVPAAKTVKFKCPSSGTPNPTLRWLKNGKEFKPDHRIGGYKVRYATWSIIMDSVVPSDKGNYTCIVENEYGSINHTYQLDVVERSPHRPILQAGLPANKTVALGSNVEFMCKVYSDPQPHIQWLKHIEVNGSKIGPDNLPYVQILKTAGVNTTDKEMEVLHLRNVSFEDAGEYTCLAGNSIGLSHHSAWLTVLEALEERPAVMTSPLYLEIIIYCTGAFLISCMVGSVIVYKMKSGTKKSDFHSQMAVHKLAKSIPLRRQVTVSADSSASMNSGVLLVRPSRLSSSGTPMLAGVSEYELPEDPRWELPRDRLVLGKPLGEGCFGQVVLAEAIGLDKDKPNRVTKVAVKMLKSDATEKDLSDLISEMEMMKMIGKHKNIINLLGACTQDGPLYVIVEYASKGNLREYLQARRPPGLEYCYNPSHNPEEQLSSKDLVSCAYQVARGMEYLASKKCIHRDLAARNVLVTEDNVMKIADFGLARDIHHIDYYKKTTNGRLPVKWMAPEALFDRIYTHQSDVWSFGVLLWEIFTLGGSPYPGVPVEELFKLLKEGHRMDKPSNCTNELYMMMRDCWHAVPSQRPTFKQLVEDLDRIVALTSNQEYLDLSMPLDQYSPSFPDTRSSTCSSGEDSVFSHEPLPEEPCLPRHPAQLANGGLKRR
Sequence of Tyrosine-protein kinase Fes/Fps (Homo sapiens) (P07332 whole entry): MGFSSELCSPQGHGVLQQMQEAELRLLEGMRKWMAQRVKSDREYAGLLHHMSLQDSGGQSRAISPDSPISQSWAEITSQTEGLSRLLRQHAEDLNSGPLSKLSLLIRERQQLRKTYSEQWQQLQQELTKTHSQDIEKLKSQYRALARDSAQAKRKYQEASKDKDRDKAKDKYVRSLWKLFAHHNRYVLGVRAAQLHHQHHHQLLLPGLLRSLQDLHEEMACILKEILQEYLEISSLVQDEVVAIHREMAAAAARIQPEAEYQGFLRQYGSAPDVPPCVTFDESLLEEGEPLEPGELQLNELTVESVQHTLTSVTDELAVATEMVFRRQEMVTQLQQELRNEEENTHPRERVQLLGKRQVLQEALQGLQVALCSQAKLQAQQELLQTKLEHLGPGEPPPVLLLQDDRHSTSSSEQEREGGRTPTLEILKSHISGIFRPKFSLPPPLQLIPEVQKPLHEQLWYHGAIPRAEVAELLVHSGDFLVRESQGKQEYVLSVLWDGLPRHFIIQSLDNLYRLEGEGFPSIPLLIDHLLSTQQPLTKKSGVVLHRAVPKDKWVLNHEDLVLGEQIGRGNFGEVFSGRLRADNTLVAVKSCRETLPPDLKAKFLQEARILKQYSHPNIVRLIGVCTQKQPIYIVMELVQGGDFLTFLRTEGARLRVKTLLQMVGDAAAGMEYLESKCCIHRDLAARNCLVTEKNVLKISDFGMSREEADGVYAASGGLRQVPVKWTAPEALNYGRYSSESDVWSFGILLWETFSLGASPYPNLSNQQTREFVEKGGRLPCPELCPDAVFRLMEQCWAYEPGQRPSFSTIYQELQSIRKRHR

The first assay has as its target Tyrosine-protein kinase Fes/Fps (Homo sapiens) (UniProt P07332). To be noted: at 1 µM.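 Further: mean inhibition of FES from the GSK PKIS kinase inhibitor screening set, assayed by Nanosyn.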
Consider `O=C(O[C@H]1CN[C@H](C#Cc2cc3ncnc(Nc4ccc(Cc5ccccc5)cc4)c3s2)C1)N1CCOCC1`, for which the inhibition is 1.71%.
For `CCn1c(-c2nonc2N)nc2ccccc21`, the inhibition was 2.57%.
Same read-out and setting: the result for `COc1ccc2[nH]c3c4[nH]c5ccc(OC)cc5c4c4c(c3c2c1)C(=O)NC4=O` reads 10.4%; that for `CCn1cc(-c2ccnc3[nH]ccc23)c(-c2cccc(NC(=O)Nc3ccc(OCc4ccccc4)cc3)c2)n1`, 2.87%.
Turning to `Fc1ccc(-c2nn3ncccc3c2-c2ccnc(Nc3ccc4c(c3)OCCO4)n2)cc1`, the inhibition is 6.43%.
For the compound `CCN1CCC(CC(=O)Nc2n[nH]c3nnc(-c4cccc(F)c4F)cc23)CC1`, the inhibition turned out to be 2.12%.
Still for that read-out and setting: the figure for `CC(C)COC(=O)c1ccc2c(c1)/C(=C/Nc1ccc(S(N)(=O)=O)cc1)C(=O)N2` is -0.27%; for `COC(=O)Nc1nc2ccc(S(=O)(=O)c3ccc(NC(=O)Nc4cc(C(F)(F)F)ccc4F)cc3)cc2[nH]1` it is 2.5%; for `CCOc1ccc2c(-c3ccnc(Nc4cccc(C(F)(F)F)c4)n3)cnn2n1` it is 2.59%.
Same read-out and setting: the result for `COc1cccc(-n2ncc3c(N/N=C/c4ccc(F)cc4)ncnc32)c1` reads 3.42%; that for `COc1cc(Nc2nccc(Nc3ccc4c(C)n[nH]c4c3)n2)cc(OC)c1OC`, 10.6%.
Same read-out and setting: the figure for `CC1=C(C(=O)Nc2cc(Cl)c3[nH]ncc3c2)C(c2ccc(C(F)(F)F)cc2)CC(=O)N1` (configuration not stated) is 2.33%.
For `CCn1c(-c2nonc2N)nc2c(C#CC(C)(C)O)ncc(OC3CCNCC3)c21`, the inhibition was found to be 5.88%.
On the same count and under the same terms, the figure for `CNC(=O)c1cccc(C#Cc2cncnc2Nc2ccc(OCc3cccc(F)c3)c(Cl)c2)c1` is 1.47%.
On the same count and under the same terms, the figure for `COc1ccc(-c2cc3c(N)ncnc3o2)cc1` is -0.8%.
The same measure, in the same setting: the figure for `COc1cc(/C=N/Nc2ncnc3[nH]ncc23)ccc1O` is 7.19%.
With `COc1cc2ncn(-c3cc(OCc4ccccc4C(F)(F)F)c(C(=O)N(C)C)s3)c2cc1OC`, the inhibition is 0.64%.
Turning to `NS(=O)(=O)c1ccc(Nc2ncc(-c3ccccc3)o2)cc1`, the inhibition came out at 4.88%.

The next assay addresses Fibroblast growth factor receptor 1 (Homo sapiens) (UniProt P11362). The note with it: at 0.1 µM.
Consider `CCCN(CCS(C)(=O)=O)Cc1ccc(-c2ccc3ncnc(Nc4ccc(OCc5cccc(F)c5)c(Cl)c4)c3c2)o1`, for which the inhibition was determined as 3.02%.
On the same count and under the same terms, the figure for `Cc1ccc2c(-c3ccnc(Nc4ccccc4)n3)c(-c3ccc(F)cc3)nn2n1` is 9.59%; for `Fc1ccc(-c2cc(-c3c[nH]nc3-c3ccccn3)ccn2)cc1` it is 6.18%.
Turning to `FC(F)(F)c1cccc(-c2nn3ncccc3c2-c2ccnc(Nc3ccc4c(c3)OCCO4)n2)c1`, the inhibition came out at 2.8%.
Regarding `N#Cc1c(NC(=O)CN2CCOCC2)sc2c1CCCC2`, the inhibition worked out at 4.57%.
The same measure, in the same setting: the figure for `c1ccc(COc2ccc(Nc3ncnc4ccc(-c5ccco5)cc34)cc2)cc1` is -8.22%; for `Fc1ccc(-c2nn3ccccc3c2-c2ccncc2)cc1` it is 3.29%.
Still for that read-out and setting: the result for `Cc1cccc(Nc2ncc(-c3ccccc3)o2)c1` reads 5.23%.
The same measure, in the same setting: the figure for `COc1cc2c(cc1Nc1nc(Nc3ccsc3C(N)=O)c3cc[nH]c3n1)N(C(=O)CN(C)C)CCC2(C)C` is 7.38%; for `c1cc(-c2cnn3nc(N4CCOCC4)ccc23)nc(NC2CC2)n1` it is 8.29%.
On to `CC(=O)NCc1cccc(C#Cc2cncnc2Nc2ccc(OCc3cccc(F)c3)c(Cl)c2)c1`, for which the inhibition is -0.81%.
For the compound `CC(=O)Nc1cccc(C#Cc2cncnc2Nc2ccc(OCc3cccc(F)c3)c(Cl)c2)c1`, the inhibition was 5.54%.
The same measure, in the same setting: the result for `Nc1nc(-c2cccc(Cl)c2)c(-c2ccc3ncccc3n2)s1` reads 3.71%.
Regarding `COc1ccc(-c2oc3ncnc(N)c3c2-c2ccc(NC(=O)Nc3cc(C(F)(F)F)ccc3F)cc2)cc1`, the inhibition amounted to 10.1%.
Same read-out and setting: the figure for `CC(C)(CO)CNC(=O)c1ccc2c(c1)/C(=N/Nc1ccc(S(N)(=O)=O)cc1)C(=O)N2` is -4.71%; for `CCNC(=O)O[C@H]1CN[C@H](C#Cc2cc3ncnc(Nc4ccc(OCc5cccc(F)c5)c(Cl)c4)c3s2)C1` it is 3.91%; for `O=C(O[C@H]1CN[C@H](C#Cc2cc3ncnc(Nc4ccc(Cc5ccccc5)cc4)c3s2)C1)N1CCOCC1` it is 1.97%.
For `CCn1c(-c2nonc2N)nc2ccccc21`, the inhibition was found to be 2.08%.
Still for that read-out and setting: the figure for `COc1ccc2[nH]c3c4[nH]c5ccc(OC)cc5c4c4c(c3c2c1)C(=O)NC4=O` is 1.76%.
Still for that read-out and setting: the figure for `CCn1cc(-c2ccnc3[nH]ccc23)c(-c2cccc(NC(=O)Nc3ccc(OCc4ccccc4)cc3)c2)n1` is -0.96%.
Still for that read-out and setting: the result for `Fc1ccc(-c2nn3ncccc3c2-c2ccnc(Nc3ccc4c(c3)OCCO4)n2)cc1` reads 4.68%.
Regarding `CCN1CCC(CC(=O)Nc2n[nH]c3nnc(-c4cccc(F)c4F)cc23)CC1`, the inhibition stood at 0.21%.
Still for that read-out and setting: the figure for `CC(C)COC(=O)c1ccc2c(c1)/C(=C/Nc1ccc(S(N)(=O)=O)cc1)C(=O)N2` is 0.13%; for `COC(=O)Nc1nc2ccc(S(=O)(=O)c3ccc(NC(=O)Nc4cc(C(F)(F)F)ccc4F)cc3)cc2[nH]1` it is 3.55%; for `CCOc1ccc2c(-c3ccnc(Nc4cccc(C(F)(F)F)c4)n3)cnn2n1` it is 2.54%.
Same read-out and setting: the figure for `COc1cccc(-n2ncc3c(N/N=C/c4ccc(F)cc4)ncnc32)c1` is 2.86%.
For the compound `COc1cc(Nc2nccc(Nc3ccc4c(C)n[nH]c4c3)n2)cc(OC)c1OC`, the inhibition stood at 5.2%.
Take `CC1=C(C(=O)Nc2cc(Cl)c3[nH]ncc3c2)C(c2ccc(C(F)(F)F)cc2)CC(=O)N1` (configuration not stated): the inhibition was -0.25%.
In the case of `CCn1c(-c2nonc2N)nc2c(C#CC(C)(C)O)ncc(OC3CCNCC3)c21`, the inhibition came to 1.54%.
Same read-out and setting: the result for `CNC(=O)c1cccc(C#Cc2cncnc2Nc2ccc(OCc3cccc(F)c3)c(Cl)c2)c1` reads -1.46%; that for `COc1ccc(-c2cc3c(N)ncnc3o2)cc1`, -5.35%.
In the case of `COc1cc(/C=N/Nc2ncnc3[nH]ncc23)ccc1O`, the inhibition amounted to 1.55%.
On the same count and under the same terms, the figure for `COc1cc2ncn(-c3cc(OCc4ccccc4C(F)(F)F)c(C(=O)N(C)C)s3)c2cc1OC` is -1.23%; for `NS(=O)(=O)c1ccc(Nc2ncc(-c3ccccc3)o2)cc1` it is 6.58%.
